We go through 10 compounds from PubChem BioAssay (EPA / NIEHS).

Each structure is given as a SMILES string. Results filed as inconclusive are left out. The source made the active and inactive calls. The calls were made as follows: active = hit-call score of the fitted dose curve at least 0.9, where 1 is the maximum; inconclusive = response in the unintended direction; inactive = score below 0.9.

Chain of Cytochrome P450 3A4 (Homo sapiens) (P08684 whole entry, looked up): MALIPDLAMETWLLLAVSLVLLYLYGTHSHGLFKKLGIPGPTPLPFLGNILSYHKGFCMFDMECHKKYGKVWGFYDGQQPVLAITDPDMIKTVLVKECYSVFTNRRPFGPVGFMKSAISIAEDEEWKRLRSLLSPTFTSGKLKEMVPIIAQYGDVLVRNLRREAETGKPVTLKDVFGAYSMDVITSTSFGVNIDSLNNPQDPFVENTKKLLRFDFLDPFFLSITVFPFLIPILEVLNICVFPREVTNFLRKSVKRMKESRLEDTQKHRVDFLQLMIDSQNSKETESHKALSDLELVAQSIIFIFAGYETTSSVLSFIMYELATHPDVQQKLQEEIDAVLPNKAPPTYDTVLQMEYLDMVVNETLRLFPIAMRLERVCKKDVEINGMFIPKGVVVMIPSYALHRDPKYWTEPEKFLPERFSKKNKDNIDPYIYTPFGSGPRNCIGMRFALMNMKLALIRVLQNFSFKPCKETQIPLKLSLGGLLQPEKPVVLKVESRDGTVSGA

The target of the test is Cytochrome P450 3A4 (Homo sapiens) (UniProt P08684). Put plainly: NVS_ADME_hCYP3A4: NovaScreen (NVS) CYP450-related Enzyme Activity (ADME) Assay for human CYP3A4 (AID 2283110). The method, then:
NVS_ADME_hCYP3A4 is a biochemical, single-readout assay that uses extracted gene-proteins from insect cells in a cell-free assay. Measurements were taken 0.33 hour after chemical dosing in a 96-well plate.NVS_ADME_hCYP3A4 is one of one assay component(s) measured or calculated from the NVS_ADME_hCYP3A4 assay. It is designed to make measurements of enzyme activity, a form of enzyme reporter, as detected with fluorescence intensity signals by Fluorescence technology.Data from the assay component NVS_ADME_hCYP3A4 was analyzed into 1 assay endpoint. This assay endpoint, NVS_ADME_hCYP3A4, was analyzed in the positive analysis fitting direction relative to Acetonitrile as the negative control and baseline of activity. Using a type of enzyme reporter, loss-of-signal activity can be used to understand changes in the enzymatic activity as they relate to the gene CYP3A4. Furthermore, this assay endpoint can be referred to as a primary readout, because this assay has produced multiple assay endpoints where this one serves a enzymatic activity function. To generalize the intended target to other relatable targets, this assay endpoint is annotated to the cyp intended target family, where the subfamily is xenobiotic metabolism.
Binding assays used specific radioligands (tritiated, iodinated) with non-radioactive competitive displacement ligands in agonist or antagonist protocols (as indicated) and various reference compounds and inhibitors to titrate specific binding to receptors and transporters. Most enzyme assays (CYPs, kinases, phosphatases, proteases, HDACs) used recombinant protein and specific substrates (fluorescence mostly, some colorimetric and radioactive) and inhibitors, followed by a biochemical separation of substrate and product. All assays for the biochemical HTS were initially run in duplicate at a single concentration (10 uM for CYP450 assays and 25 uM for all others). […] Each assay was run with positive and negative controls, and concurrent controls on every plate. The follow-up (secondary) screen tested active chemical-pairs in concentration series, as well as a few additional assays not tested in the primary screen, some selected negative inactives, and several cases re-run in the concentration series for confirmatory purposes.
Turning to `CCCN(CCC)c1c([N+](=O)[O-])cc(S(N)(=O)=O)cc1[N+](=O)[O-]`, the call was inactive.
On the same count and under the same terms, with `C=CC1(C)OC(=O)N(c2cc(Cl)cc(Cl)c2)C1=O` (stereo not given) the entry was “inactive”; with `CO/C=C(/C(=O)OC)c1ccccc1Oc1cc(Oc2ccccc2C#N)ncn1`, “inactive”.
For the compound `O=C(O)c1nc(Cl)ccc1Cl`, the compound was classed as inactive.
As to `N#CC(CCc1ccc(Cl)cc1)(Cn1cncn1)c1ccccc1` (stereo not given), the AC50 is 4.35 µM (active).
As for `C=CCC1=C(C)C(OC(=O)C2C(C=C(C)C)C2(C)C)CC1=O` (stereo not given), the compound was called inactive.
Take `COc1ccc(C(c2ccc(OC)cc2)C(Cl)(Cl)Cl)cc1`: the compound was classed as inactive.
Regarding `C#CCOS(=O)OC1CCCCC1Oc1ccc(C(C)(C)C)cc1` (stereo not given), the compound was classed as inactive.
For the compound `OC(c1ccc(Cl)cc1)(c1cncnc1)c1ccccc1Cl` (stereo not given), the AC50 was 3.87 µM (active).
For the compound `CN(C)C(=S)SSC(=S)N(C)C`, the compound was called inactive.

The term AC50 denotes the concentration giving half of the maximal activity seen.
